The values that follow come from ChEMBL document CHEMBL1961873, “Compounds: GSK PKIS; Assays: Nanosyn kinase panel” (2012).

Assay [1] addresses Sphingosine kinase 1 (Homo sapiens) (UniProt Q9NYA1). Conditions: at 1 µM.
The target of assay [2] is T1, Sphingosine kinase 2 (Homo sapiens) (UniProt Q9NRA0).
T1 sequence (whole entry): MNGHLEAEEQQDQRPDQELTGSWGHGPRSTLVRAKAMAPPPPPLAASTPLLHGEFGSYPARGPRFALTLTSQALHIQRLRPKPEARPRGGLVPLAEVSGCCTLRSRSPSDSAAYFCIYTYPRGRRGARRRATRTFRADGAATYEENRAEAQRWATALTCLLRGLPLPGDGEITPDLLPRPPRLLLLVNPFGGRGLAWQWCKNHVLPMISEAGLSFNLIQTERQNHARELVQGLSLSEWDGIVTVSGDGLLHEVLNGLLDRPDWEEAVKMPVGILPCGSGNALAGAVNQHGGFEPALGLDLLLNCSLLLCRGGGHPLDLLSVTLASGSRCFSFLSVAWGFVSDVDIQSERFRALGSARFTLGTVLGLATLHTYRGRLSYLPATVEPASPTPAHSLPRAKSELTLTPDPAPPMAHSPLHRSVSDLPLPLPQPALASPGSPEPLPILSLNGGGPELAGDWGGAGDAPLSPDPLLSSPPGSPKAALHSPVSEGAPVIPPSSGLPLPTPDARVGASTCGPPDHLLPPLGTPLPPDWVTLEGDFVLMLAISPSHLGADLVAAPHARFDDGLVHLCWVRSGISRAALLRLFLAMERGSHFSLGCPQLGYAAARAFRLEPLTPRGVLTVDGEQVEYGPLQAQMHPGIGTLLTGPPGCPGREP
The following applies: at 0.1 µM.

Assay [3] has as its target T1, Sphingosine kinase 2 (Homo sapiens). Conditions: at 1 µM.
Assay [4] addresses Casein kinase II subunit alpha (Homo sapiens) (UniProt P68400). Conditions: at 0.1 µM.
For assay [5] the target is unchanged. Conditions: at 1 µM.
The target of assay [6] is T2, Inhibitor of nuclear factor kappa-B kinase subunit alpha (Homo sapiens) (UniProt O15111).
T2 sequence (whole entry): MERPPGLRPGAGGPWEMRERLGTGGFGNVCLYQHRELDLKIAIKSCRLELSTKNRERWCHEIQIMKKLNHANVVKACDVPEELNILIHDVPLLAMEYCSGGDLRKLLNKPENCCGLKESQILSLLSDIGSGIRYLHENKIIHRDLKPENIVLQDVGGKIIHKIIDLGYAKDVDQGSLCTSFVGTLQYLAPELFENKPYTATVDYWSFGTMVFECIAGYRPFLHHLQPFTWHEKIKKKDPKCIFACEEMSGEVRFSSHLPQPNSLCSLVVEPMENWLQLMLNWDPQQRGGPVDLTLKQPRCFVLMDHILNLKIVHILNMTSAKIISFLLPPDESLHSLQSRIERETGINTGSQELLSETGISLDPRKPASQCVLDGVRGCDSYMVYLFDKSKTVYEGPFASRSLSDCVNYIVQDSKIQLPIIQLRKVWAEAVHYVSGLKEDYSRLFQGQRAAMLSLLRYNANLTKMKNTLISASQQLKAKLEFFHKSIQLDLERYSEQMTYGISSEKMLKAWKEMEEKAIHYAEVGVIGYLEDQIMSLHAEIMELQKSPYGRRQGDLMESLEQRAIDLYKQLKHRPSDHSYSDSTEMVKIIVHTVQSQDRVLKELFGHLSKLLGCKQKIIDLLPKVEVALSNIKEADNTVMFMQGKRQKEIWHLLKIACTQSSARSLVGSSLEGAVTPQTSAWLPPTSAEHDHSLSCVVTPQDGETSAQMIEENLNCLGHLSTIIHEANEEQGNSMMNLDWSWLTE
The following applies: at 0.1 µM.

The target of assay [7] is T2, Inhibitor of nuclear factor kappa-B kinase subunit alpha (Homo sapiens). The following applies: at 1 µM.
Assay [8] addresses T3, Inhibitor of nuclear factor kappa-B kinase subunit beta (Homo sapiens) (UniProt O14920).
T3 sequence (whole entry): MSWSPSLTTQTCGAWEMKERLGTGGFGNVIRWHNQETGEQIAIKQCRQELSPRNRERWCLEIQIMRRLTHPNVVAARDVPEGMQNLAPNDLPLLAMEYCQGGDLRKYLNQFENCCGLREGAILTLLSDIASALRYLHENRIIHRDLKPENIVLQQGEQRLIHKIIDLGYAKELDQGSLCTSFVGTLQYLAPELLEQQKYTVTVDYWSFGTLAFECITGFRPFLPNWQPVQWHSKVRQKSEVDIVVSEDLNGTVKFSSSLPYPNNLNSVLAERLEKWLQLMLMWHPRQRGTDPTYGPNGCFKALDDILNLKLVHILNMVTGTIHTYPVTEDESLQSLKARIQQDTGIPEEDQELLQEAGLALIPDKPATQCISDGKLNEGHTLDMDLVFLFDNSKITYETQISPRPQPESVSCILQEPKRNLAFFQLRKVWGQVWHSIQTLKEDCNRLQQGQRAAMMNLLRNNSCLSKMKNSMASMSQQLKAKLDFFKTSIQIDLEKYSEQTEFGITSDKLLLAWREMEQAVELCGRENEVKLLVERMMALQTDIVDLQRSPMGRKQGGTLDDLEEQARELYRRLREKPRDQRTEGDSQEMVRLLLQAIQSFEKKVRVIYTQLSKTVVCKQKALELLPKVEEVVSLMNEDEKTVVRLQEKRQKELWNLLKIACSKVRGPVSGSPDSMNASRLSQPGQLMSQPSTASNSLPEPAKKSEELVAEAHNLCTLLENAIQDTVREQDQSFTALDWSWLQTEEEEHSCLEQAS
Conditions: at 0.1 µM.

Assay [9] deals with T3, Inhibitor of nuclear factor kappa-B kinase subunit beta (Homo sapiens). Conditions: at 1 µM.
Assay [10] concerns the target T4, Inhibitor of nuclear factor kappa-B kinase subunit epsilon (Homo sapiens) (UniProt Q14164).
T4 sequence (whole entry): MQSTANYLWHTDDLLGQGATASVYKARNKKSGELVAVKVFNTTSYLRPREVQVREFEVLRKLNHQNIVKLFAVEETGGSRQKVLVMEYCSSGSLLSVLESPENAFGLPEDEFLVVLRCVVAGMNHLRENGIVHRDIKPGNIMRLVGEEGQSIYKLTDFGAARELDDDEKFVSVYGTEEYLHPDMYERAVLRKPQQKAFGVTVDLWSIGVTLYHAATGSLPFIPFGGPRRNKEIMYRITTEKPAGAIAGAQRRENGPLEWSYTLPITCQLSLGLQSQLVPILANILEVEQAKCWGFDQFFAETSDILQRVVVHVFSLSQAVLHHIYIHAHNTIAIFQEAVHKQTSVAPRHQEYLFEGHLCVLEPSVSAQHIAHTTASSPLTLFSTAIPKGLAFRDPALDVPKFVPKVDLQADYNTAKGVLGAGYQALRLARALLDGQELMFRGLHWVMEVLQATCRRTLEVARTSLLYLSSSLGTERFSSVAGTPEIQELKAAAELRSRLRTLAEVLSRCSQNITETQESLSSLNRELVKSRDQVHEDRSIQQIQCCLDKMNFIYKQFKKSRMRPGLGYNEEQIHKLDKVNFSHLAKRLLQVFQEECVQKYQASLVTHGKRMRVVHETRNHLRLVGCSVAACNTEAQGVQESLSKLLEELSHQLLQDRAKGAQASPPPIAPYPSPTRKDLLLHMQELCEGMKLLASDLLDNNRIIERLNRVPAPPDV
Conditions: at 0.1 µM.

Assay [11] addresses T4, Inhibitor of nuclear factor kappa-B kinase subunit epsilon (Homo sapiens). The following applies: at 1 µM.
Assay [12] concerns the target T5, Serine/threonine-protein kinase Nek1 (Homo sapiens) (UniProt Q96PY6).
T5 sequence (whole entry): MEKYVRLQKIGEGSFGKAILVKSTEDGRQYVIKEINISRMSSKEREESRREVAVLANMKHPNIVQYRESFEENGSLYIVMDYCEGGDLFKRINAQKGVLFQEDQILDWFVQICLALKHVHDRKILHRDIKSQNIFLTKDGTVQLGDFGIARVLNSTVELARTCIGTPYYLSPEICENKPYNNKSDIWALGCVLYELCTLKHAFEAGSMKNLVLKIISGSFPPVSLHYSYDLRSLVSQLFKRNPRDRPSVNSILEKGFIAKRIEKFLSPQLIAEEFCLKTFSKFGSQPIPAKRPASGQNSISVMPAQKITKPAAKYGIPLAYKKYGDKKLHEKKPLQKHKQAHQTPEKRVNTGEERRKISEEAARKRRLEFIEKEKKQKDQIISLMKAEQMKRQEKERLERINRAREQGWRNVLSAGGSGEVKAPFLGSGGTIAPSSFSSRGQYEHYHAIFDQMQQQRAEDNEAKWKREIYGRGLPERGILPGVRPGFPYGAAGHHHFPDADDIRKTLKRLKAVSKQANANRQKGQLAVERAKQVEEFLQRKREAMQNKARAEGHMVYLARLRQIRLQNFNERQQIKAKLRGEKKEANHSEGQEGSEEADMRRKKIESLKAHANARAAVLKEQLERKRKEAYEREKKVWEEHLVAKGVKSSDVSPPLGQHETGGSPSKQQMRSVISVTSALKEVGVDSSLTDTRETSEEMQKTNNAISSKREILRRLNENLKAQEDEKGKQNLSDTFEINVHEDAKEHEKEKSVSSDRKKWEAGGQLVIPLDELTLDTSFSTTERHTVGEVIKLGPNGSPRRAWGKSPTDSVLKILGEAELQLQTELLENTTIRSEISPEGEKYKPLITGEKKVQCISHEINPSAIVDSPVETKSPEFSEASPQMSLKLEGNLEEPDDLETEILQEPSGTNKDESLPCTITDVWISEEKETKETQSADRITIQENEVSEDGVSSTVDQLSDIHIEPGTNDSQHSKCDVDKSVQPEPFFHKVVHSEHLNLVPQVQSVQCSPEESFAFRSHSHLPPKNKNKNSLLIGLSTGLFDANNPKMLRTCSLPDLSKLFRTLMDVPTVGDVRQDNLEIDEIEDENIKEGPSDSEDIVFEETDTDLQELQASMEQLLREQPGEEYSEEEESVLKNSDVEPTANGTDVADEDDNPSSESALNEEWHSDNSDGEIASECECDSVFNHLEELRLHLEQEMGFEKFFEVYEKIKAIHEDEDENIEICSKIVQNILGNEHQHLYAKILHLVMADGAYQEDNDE
The following applies: at 0.1 µM.

Assay [13] deals with T5, Serine/threonine-protein kinase Nek1 (Homo sapiens). Conditions: at 1 µM.
Assay [14] deals with T6, Serine/threonine-protein kinase Nek2 (Homo sapiens) (UniProt P51955).
T6 sequence (whole entry): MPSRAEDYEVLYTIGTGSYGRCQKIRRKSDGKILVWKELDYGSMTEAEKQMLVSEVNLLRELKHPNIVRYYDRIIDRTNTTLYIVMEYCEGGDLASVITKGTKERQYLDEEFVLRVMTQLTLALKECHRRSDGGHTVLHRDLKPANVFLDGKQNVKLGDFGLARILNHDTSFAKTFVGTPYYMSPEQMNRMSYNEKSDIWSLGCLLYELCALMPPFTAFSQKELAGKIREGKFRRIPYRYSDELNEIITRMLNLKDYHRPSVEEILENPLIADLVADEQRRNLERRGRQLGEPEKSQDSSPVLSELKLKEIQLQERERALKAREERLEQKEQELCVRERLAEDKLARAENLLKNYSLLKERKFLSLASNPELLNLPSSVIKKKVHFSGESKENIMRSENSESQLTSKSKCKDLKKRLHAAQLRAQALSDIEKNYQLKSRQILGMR
The following applies: at 0.1 µM.

In assay [15] the target is T6, Serine/threonine-protein kinase Nek2 (Homo sapiens). The following applies: at 1 µM.
For assay [16], the target named is Serine/threonine-protein kinase Nek6 (Homo sapiens) (UniProt Q9HC98). Conditions: at 0.1 µM.
Sequence of Serine/threonine-protein kinase Nek6 (Homo sapiens) (Q9HC98 whole entry): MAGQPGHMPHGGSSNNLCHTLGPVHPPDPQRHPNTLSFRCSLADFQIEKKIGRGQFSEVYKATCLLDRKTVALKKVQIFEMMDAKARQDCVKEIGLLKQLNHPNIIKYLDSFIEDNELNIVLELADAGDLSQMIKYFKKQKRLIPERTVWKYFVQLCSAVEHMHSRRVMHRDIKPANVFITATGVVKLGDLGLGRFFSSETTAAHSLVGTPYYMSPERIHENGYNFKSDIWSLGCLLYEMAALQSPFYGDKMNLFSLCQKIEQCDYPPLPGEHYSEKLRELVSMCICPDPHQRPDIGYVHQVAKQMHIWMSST
The target is the same in assay [17]. Conditions: at 1 µM.
The target of assay [18] is Serine/threonine-protein kinase Nek7 (Homo sapiens) (UniProt Q8TDX7). The following applies: at 0.1 µM.
Sequence of Serine/threonine-protein kinase Nek7 (Homo sapiens) (Q8TDX7 whole entry, looked up): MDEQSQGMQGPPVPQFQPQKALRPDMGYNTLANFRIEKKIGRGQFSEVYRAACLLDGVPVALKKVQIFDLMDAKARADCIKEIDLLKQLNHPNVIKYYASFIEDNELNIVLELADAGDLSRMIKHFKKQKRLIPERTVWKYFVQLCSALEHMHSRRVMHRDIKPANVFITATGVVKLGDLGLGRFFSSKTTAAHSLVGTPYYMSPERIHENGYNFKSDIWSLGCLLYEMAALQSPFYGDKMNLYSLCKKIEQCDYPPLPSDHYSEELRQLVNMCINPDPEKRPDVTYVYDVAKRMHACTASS
Assay [19] has the same target. Conditions: at 1 µM.
The target in assay [20] is T7, Serine/threonine-protein kinase Nek9 (Homo sapiens) (UniProt Q8TD19).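 Note: reported value is the mean percent inhibition of NEK9.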
T7 sequence (whole entry): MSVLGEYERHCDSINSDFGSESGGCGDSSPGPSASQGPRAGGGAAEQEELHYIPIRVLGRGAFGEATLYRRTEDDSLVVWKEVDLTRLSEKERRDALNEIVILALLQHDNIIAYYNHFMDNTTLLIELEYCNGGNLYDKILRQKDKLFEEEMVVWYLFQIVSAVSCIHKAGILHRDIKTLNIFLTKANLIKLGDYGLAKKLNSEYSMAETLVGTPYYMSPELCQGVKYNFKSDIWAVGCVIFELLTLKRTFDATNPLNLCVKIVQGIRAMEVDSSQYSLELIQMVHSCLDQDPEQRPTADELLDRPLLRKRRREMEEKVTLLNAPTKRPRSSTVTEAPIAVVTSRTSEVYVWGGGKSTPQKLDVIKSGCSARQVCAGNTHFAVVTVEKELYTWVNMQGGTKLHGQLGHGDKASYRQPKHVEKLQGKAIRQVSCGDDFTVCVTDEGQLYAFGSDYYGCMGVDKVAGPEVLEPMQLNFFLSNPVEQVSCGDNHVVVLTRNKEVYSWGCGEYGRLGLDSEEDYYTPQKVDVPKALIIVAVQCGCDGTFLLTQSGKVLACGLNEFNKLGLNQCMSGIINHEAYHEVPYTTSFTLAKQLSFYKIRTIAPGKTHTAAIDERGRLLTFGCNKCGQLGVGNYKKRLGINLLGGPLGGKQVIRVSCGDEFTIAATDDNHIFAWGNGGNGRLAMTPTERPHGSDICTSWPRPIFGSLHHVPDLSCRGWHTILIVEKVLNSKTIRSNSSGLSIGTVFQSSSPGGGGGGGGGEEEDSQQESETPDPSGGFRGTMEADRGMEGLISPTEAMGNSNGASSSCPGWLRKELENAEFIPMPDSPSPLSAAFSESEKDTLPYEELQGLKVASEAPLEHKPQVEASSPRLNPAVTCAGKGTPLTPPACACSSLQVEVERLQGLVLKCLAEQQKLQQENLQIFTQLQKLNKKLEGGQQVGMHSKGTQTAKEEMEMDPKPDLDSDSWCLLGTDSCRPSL
Conditions: at 0.1 µM.

The structures appear in SMILES notation.

Sequence of Casein kinase II subunit alpha (Homo sapiens) (P68400 whole entry, looked up): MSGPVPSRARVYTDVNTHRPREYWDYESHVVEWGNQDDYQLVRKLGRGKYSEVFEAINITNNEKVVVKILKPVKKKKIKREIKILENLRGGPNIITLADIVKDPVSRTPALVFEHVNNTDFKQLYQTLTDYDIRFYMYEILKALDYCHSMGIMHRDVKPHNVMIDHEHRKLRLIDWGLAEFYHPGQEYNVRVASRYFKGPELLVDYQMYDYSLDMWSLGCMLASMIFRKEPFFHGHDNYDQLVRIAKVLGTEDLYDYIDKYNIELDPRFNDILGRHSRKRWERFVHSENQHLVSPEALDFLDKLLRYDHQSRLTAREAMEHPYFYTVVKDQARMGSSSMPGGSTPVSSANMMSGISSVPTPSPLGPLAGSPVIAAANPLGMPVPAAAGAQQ
Sequence of Sphingosine kinase 1 (Homo sapiens) (Q9NYA1 whole entry): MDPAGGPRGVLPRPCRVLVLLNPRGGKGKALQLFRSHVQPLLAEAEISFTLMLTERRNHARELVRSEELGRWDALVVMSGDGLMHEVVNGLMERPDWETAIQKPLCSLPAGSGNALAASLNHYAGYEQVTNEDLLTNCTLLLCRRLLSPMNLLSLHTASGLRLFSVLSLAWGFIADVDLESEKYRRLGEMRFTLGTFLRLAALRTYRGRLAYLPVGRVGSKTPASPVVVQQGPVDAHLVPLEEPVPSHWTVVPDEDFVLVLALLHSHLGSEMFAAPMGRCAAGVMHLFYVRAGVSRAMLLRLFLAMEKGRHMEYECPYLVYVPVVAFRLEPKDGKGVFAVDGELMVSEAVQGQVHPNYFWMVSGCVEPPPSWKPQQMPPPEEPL

On to `Cc1ccc(O)cc1Nc1ccnc2cc(-c3ccccn3)ccc12`, for which the inhibition in assay [1] is 0.38%; in assay [2], 0.62%; in assay [3] it was -0.19%; in [4] it was 1.53%; in assay [5], -1.39%; in assay [6], 1.97%. Further, the inhibition in assay [7] is -1.79%; in [8], 6.75%; in assay [9], 1.3%; in assay [10], 5.73%; in assay [11], 4.69%; in assay [12], 2.99%. For the same compound, the inhibition in assay [13] was 2.32%; in assay [14] it was 5.83%; in [15], 4.75%; in assay [16], 5.8%; in [17], -1.66%; in [18], 3.67%. For the same compound, the results for the inhibition in [19] and in assay [20] were 3.3% and 2.78%, respectively.
